# According to PubChem BioAssay (Tox21):
# Values without a mark were called inactive. Results filed as inconclusive are left out. Where a call stands in place of a potency, no number is given. The source made the active and inactive calls. Unless noted, the call rests on the fitted dose curve; in most records, active means well fitted curve in the direction sought with a large enough effect in the repeat runs; inconclusive means weak or mixed curves; inactive means no such curve, though single readings can be large; an effect the other way counts as inactive or inconclusive.
# How the values were obtained:
# [1] = qHTS assay to identify small molecule agonists of the estrogen related receptor (ERR) signaling pathway (AID 1224820)
# Procedure, shortened: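 An ERR cell line provided by NTP was seeded at 2,000 cells per well and allowed to settle for 6 h before compounds in DMSO were added. After 18 h at 37 C, luciferase activity was measured by One-Glo luminescence.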
# [2] = qHTS assay to identify small molecule antagonists of the estrogen related receptor signaling pathway with the pleiotropic PPARgamma coactivator (PGC) cell viability counter screen (AID 1224822;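 further: series mostly up to about 46 µM; viability read after 17.5 h compound exposure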)
# Procedure, shortened: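 Viable cell signal (CellTiter-Fluor, 30 min, 37 C/5% CO2) was measured in PGC/ERR cells after a 17.5 h compound incubation.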
# [3] = qHTS assay to identify small molecule agonists of the estrogen related receptor signaling pathway with the pleiotropic PPARgamma coactivator (PGC) (AID 1224823)
# Procedure, shortened: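 Compounds dissolved in DMSO are added by pin tool to PGC/ERR cells that have settled for 6 h, and incubation continues 18 h at 37 C. Reporter output is measured as One-Glo luminescence.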
# Aromatase (Homo sapiens) = Aromatase (Homo sapiens) (UniProt P11511); test: qHTS assay to identify aromatase inhibitors (AID 743083); further: series mostly up to about 70 µM; nearly all actives have a fitted effect of over 55% in size
# [4] = target: Nuclear receptor subfamily 1 group I member 3 (Homo sapiens) (UniProt Q14994); test: qHTS assay to identify small molecule agonists of the constitutive androstane receptor (CAR) signaling pathway (AID 1224839);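 further: HepG2 cells stably carrying human CAR and a CYP2B6 luciferase reporter; series mostly up to about 92 µM; nearly all actives have a fitted effect of over 15% in size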
# Procedure, shortened: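 HepG2 cells stably expressing hCAR and a CYP2B6-2.2kb luciferase reporter were treated with compounds at 15 concentrations plus 0.75 uM PK11195 (final) for 24 h at 37 C; luminescence was read after ONE-Glo addition.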
# [5] = qHTS assay to identify small molecule agonists of the estrogen related receptor signaling pathway with the pleiotropic PPARgamma coactivator (PGC) from Tox21 10K library (AID 1224842); further: nearly all actives have a fitted effect of over 15% in size
# Procedure, shortened: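 PGC/ERR reporter cells (NTP line) were seeded 2,000 per well, rested 6 h at 37 C/5% CO2, then pin-dosed with compounds in DMSO for 18 h at 37 C; luciferase read by One-Glo luminescence after 30 min at room temperature.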
# [6] = qHTS assay to identify small molecule agonists of H2AX (AID 1224845; active means well fitted activation curve with a large enough effect in the signal ratio in the repeat runs, not every such curve was filed as active; the % refers to the signal ratio)
# Procedure, shortened: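 Wild-type CHO-K1 cells plated overnight, then exposed 3 hr at 37C to compounds at 15 concentrations (0.76% DMSO). Lysed, then HTRF anti-pH2AX(S139)-cryptate/anti-H2AX-d2 detection after 24 hr at room temperature; emissions 665 and 620 nm.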
# [7] = target: Acetylcholinesterase (Homo sapiens) (UniProt P22303); test: Acetylcholinesterase (AChE) small molecule antagonists: colormetric cell-based qHTS assay (AID 1347395; calls by dose curve; further: nearly all actives have a fitted effect of over 30% in size)
# Procedure, shortened: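 SH-SY5Y cells, plated overnight at 37 C, were exposed to compounds for 30 min at 37 C and 5% CO2. Acetylthiocholine plus DTNB was then added, and thiocholine from endogenous AChE was quantified colorimetrically after 90 min at 37 C.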
# [8] = target: Acetylcholinesterase (Homo sapiens) (UniProt P22303); test: Acetylcholinesterase (AChE) small molecule antagonists: enzyme-based qHTS assay (AID 1347397; calls by dose curve; further: nearly all actives have a fitted effect of over 55% in size); settings: Potency: AChE enzyme activity inhibition; outcome: AChE enzyme activity inhibition
# Procedure, shortened: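 Tox21 library chemicals are tested in qHTS format against recombinant human AChE. The enzyme, dispensed at 50 mU/mL, sits with compound for 30 min at room temperature. A DTNB–acetylthiocholine cocktail follows, and colour is read after 10 min.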
# [9] = target: Acetylcholinesterase (Homo sapiens) (UniProt P22303); test: Acetylcholinesterase (AChE) small molecule antagonists: fluorescence cell-based qHTS assay (AID 1347398; calls by dose curve; further: nearly all actives have a fitted effect of over 50% in size); settings: Potency: AChE activity; outcome: AChE activity
# Procedure, shortened: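 Cellular AChE inhibition: SH-SY5Y cells treated with test chemical for 30 min at 37 C, then acetylthiocholine hydrolysis followed over 40 min at room temperature via thiocholine-reactive Thiolite Green fluorescence (490/520 nm).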
# [10] = target: Acetylcholinesterase (Homo sapiens) (UniProt P22303); test: Acetylcholinesterase (AChE) small molecule antagonists: enzyme-based qHTS assay with human liver microsomes (AID 1347399; calls by dose curve; further: nearly all actives have a fitted effect of over 60% in size); settings: Potency: qHTS inhibition; outcome: qHTS inhibition
# Procedure, shortened: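 Recombinant human AChE (50 mU/mL in the enzyme mix) and human liver microsomes (0.25 mg/mL final) were preincubated with compound and NADPH (0.25 mg/mL final) for 30 min at 37 C. Acetylthiocholine/DTNB was then added; thiocholine was read colorimetrically after 10 min at room temperature.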
# [11] = qHTS assay to identify small molecule antagonists of the estrogen related receptor (ERR) signaling pathway (AID 1224819; further: nearly all actives have a fitted effect of over 50% in size; further: potency means the concentration at half of the fitted maximal effect)
# Procedure, shortened: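 ERR reporter cells were plated at 2,000 cells/well and left 6 h at 37 C/5% CO2 before pin-tool transfer of compounds in DMSO. After 18 h at 37 C, One-Glo was added and luminescence was read 30 min later at room temperature.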
# [12] = tested on: estrogen-related receptor alpha (ERRalpha) with PGC-1alpha coactivator, human; test: qHTS assay to identify small molecule antagonists of the estrogen related receptor signaling pathway with the pleiotropic PPARgamma coactivator (PGC) (AID 1224821; calls by dose curve;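 further: series mostly up to about 46 µM; lower luminescence signal means antagonism of PGC/ERR signalling; nearly all actives have a fitted effect of over 50% in size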)
# Procedure, shortened: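 A PGC/ERR cell line supplied by NTP is seeded, allowed 6 h at 37 C, and treated with test compounds in DMSO for 18 h. Signal is then measured as luciferase luminescence using One-Glo.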
# [13] = qHTS assay for small molecule agonists of the p53 signaling pathway (AID 651631; calls by dose curve; further: nearly all actives have a fitted effect of over 15% in size)
# Procedure, shortened: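 HCT-116 cells carrying a stable p53 response element–beta-lactamase reporter were plated, rested 5 h at 37 °C, then exposed to compound in DMSO for 16 h at 37 °C; reporter activity was read as FRET substrate fluorescence after 2 h at room temperature.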
# [14] = target: Aryl hydrocarbon receptor (Homo sapiens) (UniProt P35869); test: qHTS assay to identify small molecule that activate the aryl hydrocarbon receptor (AhR) signaling pathway (AID 743085);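 further: HG2L7.5c1 human HepG2 liver cells with stably integrated DRE-driven firefly reporter; series mostly up to about 70 µM; nearly all actives have a fitted effect of over 15% in size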
# Procedure, shortened: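 HepG2 cells (HG2L7.5c1) stably carrying a firefly luciferase reporter driven by 20 dioxin responsive elements were exposed to compound for 24 h at 37C after a 5 h settling period; luminescence rise (ONE-Glo) indicated activation.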
# [15] = Caspase-3/7 induction in HepG2 cells by small molecules, qHTS assay (AID 1346978); further: nearly all actives have a fitted effect of over 15% in size
# Procedure, shortened: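 Wild-type HepG2 cells (2,000/well) were settled 5 h at 37 C, 5% CO2, then exposed to compounds in DMSO for 17 h. Caspase-3/7 activity was read by luminescence 30 min after adding Caspase-Glo 3/7 reagent at room temperature.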
# Acetylcholinesterase (Homo sapiens), sequence (P22303 whole entry, looked up): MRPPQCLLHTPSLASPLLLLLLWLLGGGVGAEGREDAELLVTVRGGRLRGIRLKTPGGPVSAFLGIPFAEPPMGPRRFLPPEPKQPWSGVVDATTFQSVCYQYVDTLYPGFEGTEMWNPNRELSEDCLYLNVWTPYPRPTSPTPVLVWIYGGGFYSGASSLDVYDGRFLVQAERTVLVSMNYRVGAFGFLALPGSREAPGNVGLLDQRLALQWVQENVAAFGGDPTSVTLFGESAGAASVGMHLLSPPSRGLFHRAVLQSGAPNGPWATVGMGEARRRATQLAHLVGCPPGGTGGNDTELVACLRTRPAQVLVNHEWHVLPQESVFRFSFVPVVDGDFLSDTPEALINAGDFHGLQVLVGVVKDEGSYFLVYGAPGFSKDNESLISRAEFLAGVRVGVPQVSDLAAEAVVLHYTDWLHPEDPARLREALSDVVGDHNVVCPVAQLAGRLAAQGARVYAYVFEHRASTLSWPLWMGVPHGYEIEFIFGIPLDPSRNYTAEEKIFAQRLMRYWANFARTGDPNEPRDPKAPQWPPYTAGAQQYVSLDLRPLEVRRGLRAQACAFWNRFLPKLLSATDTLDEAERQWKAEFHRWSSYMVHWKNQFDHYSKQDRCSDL
# Aryl hydrocarbon receptor (Homo sapiens), sequence (P35869 whole entry, looked up): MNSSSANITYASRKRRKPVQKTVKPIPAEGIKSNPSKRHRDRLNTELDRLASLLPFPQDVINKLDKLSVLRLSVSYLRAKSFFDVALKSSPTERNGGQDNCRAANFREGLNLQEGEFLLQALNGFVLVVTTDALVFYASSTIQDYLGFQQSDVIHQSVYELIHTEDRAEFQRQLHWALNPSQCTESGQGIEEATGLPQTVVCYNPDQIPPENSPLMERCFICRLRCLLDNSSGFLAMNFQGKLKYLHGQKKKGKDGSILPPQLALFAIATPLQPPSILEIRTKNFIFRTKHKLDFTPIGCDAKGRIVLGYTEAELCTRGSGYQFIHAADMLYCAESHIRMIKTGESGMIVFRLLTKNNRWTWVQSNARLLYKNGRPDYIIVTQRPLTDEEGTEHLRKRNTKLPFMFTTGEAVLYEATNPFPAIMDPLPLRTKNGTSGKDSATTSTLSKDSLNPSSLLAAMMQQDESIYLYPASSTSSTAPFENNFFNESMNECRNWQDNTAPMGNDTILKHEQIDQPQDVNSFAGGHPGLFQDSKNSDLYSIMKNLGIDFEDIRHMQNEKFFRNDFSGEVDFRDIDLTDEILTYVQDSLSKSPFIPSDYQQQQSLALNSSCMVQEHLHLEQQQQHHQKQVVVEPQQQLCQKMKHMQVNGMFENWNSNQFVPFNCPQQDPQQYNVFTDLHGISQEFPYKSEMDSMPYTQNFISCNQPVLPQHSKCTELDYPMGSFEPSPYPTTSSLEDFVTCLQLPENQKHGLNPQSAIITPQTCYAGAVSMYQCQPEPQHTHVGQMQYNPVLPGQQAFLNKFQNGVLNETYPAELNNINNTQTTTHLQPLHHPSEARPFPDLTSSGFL
# Nuclear receptor subfamily 1 group I member 3 (Homo sapiens), sequence (Q14994 whole entry, looked up): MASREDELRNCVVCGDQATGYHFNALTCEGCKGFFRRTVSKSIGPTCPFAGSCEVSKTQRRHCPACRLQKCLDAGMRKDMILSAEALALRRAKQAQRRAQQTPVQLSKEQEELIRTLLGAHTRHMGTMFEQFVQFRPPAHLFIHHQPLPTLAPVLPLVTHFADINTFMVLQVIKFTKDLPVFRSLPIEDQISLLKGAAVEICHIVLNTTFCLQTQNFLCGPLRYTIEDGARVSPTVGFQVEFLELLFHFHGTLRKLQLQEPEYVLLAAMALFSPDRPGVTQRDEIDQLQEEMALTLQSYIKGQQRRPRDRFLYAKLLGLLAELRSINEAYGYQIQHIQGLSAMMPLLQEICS
# Aromatase (Homo sapiens), sequence (P11511 whole entry, looked up): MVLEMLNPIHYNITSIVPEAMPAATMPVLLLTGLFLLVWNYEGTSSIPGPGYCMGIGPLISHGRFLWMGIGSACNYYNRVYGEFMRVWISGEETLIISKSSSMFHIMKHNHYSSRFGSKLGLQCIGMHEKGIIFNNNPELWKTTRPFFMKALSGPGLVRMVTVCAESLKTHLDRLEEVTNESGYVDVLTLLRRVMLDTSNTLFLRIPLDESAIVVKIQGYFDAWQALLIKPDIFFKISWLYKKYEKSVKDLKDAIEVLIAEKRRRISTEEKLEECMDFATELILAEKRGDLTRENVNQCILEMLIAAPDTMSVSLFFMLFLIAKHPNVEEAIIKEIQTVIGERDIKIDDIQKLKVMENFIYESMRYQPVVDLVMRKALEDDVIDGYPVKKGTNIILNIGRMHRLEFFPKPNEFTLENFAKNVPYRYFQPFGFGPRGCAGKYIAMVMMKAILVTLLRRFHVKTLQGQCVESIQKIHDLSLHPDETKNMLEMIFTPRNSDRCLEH
compound,measurement,setting,value
NC(=O)COc1c(F)cc(SCCNS(=O)(=O)c2ccccc2)cc1F,Potency,[1],inactive
same,Potency,[2],inactive
same,Potency,[3],inactive
Clc1nc(Cl)c(Cl)c(Cl)c1Cl,Potency,Aromatase (Homo sapiens),inactive
same,Potency,[4],inactive
same,Potency,[5],inactive
same,Potency,[6],inactive
same,Potency,[7],inactive
same,Potency,[8],inactive
same,Potency,[9],inactive
same,Potency,[10],inactive
CC(=O)NBr,Potency,[11],inactive
same,Potency,[12],inactive
same,Potency,[2],inactive
same,Potency,[3],inactive
CO[C@H]1CC=C2CCN3CCC4=C(CC(=O)OC4)[C@]23C1,Potency,[2],inactive
CN1CC[C@@]2(C)c3cc(O)ccc3N(C)C12 (stereo partly specified),Potency,[1],inactive
same,Potency,[3],inactive
c1ccc2c(c1)[I+]c1ccccc1-2,Potency,[11],31 nM (active)
same,Potency,[1],inactive
same,Potency,[3],inactive
NCCc1c[nH]c2ccc(O)cc12,Potency,[11],inactive
same,Potency,[2],inactive
same,Potency,[3],inactive
CC[C@@H]1C(=O)OC[C@@H]1Cc1cncn1C,Potency,[2],inactive
[Cl-].[Cl][Pt].[NH2-].[NH2-].c1ccncc1,Potency,[2],inactive
O=P(OC(CCl)CCl)(OC(CCl)CCl)OC(CCl)CCl,Potency,[13],inactive
same,Potency,[14],inactive
same,Potency,[5],inactive
same,Potency,[6],inactive
same,Potency,[15],inactive
same,Potency,[7],inactive
same,Potency,[8],inactive
same,Potency,[9],inactive
same,Potency,[10],inactive
O=[N+]([O-])c1cccc(Cl)c1Cl,Potency,[14],inactive
same,Potency,[5],inactive
same,Potency,[7],inactive
same,Potency,[8],inactive
same,Potency,[9],inactive
same,Potency,[10],inactive
